Measurements from PubChem BioAssay (NCI).
About 79,000 compounds went through this panel and 15% of them were active in at least one assay; those are over-represented in the sample as a whole. Cut-off read from the data, not from the text of the source: active = growth inhibition above about 70%; inactive = the rest.

Tests used:
[1] = NCI Yeast Anticancer Drug Screen. Data for the rad50 strain (AID 155);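 note: 0% = growth of vehicle-only cultures of the same strain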; conditions: S. cerevisiae rad50 strain growth inhibition; at 50.0 µM; active compounds read high
Procedure, shortened: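 Yeast carrying a defined DNA repair defect were exposed to test compounds, and growth was compared with vehicle-treated controls to give percent inhibition.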

[2] = NCI Yeast Anticancer Drug Screen. Data for the mec2-1 strain (AID 157); conditions: S. cerevisiae mec2-1 strain, at 50.0 µM, active compounds read high
Procedure, shortened: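 Vehicle-treated cultures served as reference for growth inhibition of compound-exposed mec2-1 yeast.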

[3] = NCI Yeast Anticancer Drug Screen. Data for the sgs1 mgt1 strain (AID 161);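 note: 0% = growth of cultures given vehicle only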; conditions: S. cerevisiae sgs1 mgt1 strain, at 50.0 µM, active compounds read high
Procedure, shortened: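 Genetically altered yeast, compound exposure, growth inhibition relative to vehicle.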

[4] = NCI Yeast Anticancer Drug Screen. Data for the cln2 rad14 strain (AID 165);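 note: 0% = growth equal to vehicle treated cultures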; conditions: S. cerevisiae cln2 rad14 strain, at 50.0 µM, active compounds read high
Procedure, shortened: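 Each compound was tested on cln2 rad14 yeast. Inhibition of growth was calculated against vehicle-exposed controls.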

[5] = NCI Yeast Anticancer Drug Screen. Data for the bub3 strain (AID 167); conditions: S. cerevisiae bub3 mutant strain, at 50.0 µM, active compounds read high
Procedure, shortened: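 Compounds were applied to a genetically altered yeast strain carrying a cell-cycle control defect. Growth inhibition was scored against vehicle-treated controls.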

[6] = NCI Yeast Anticancer Drug Screen. Data for the mlh1 rad18 strain (AID 175); conditions: S. cerevisiae mlh1 rad18 strain growth inhibition; at 50.0 µM; active compounds read high
Procedure, shortened: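 Vehicle-treated cultures served as the reference for growth inhibition in a yeast strain carrying DNA damage repair alterations exposed to each compound.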

Measured: growth inhibition

c1ccc2cc(C3OCCCO3)ccc2c1
inactive: [1] 19.4% | [2] 10.2% | [3] -2.05% | [4] -62.9% | [5] -2.45% | [6] 4.2%

O=[N+]([O-])c1ccc(N=C/C=C\Nc2ccc([N+](=O)[O-])cc2)cc1
inactive: [1] 6.8% | [2] 14.8% | [3] 11.2% | [4] -13.4% | [5] 6.85% | [6] 14.8%

CC(C)(OC(=O)c1ccc([N+](=O)[O-])cc1)C1CC1
inactive: [1] -12.1% | [2] 1.55% | [3] -23.6% | [4] -28.9% | [5] -11.1% | [6] -24.4%

CC(=O)OCC1OC(OC(C)=O)C(NC(=O)C[NH-])C(OC(C)=O)C1OC(C)=O.CC(=O)OCC1OC(OC(C)=O)C(NC(=O)C[NH-])C(OC(C)=O)C1OC(C)=O.[Cl][Pt+2][Cl] (stereo not given)
inactive: [1] -2.75% | [2] -19.4% | [3] -5.85% | [4] -42.9% | [5] 1.7% | [6] 21.9%

CC(=O)Nc1ccc(-c2nnc(SCC(=O)Nc3cccc(C)c3)o2)cc1
inactive: [1] 5.2% | [2] 14.7% | [3] 32% | [4] 24% | [5] 9.7% | [6] -7.75%

Cc1ccccc1C1OC2=C(Nc3ccc(Cl)cc3N2)C1=O (stereo not given)
inactive: [1] 15.6% | [2] -1.65% | [3] 10.3% | [4] 9.85% | [5] -11.8% | [6] 25.2%

O=C(O)/C(=C\c1ccccc1Cl)S(=O)(=O)c1ccccc1
inactive: [1] -25.5% | [2] -6.45% | [3] -12.6% | [4] -0.35% | [5] -16% | [6] 15.1%

CCCC1CCCC1C (stereo not given)
inactive: [1] 4.3% | [2] 4.25% | [3] 8.45% | [4] 5.4% | [5] 17.4% | [6] -1.85%

CCCCS(=O)(=O)CCC(N)P(=O)(O)O (stereo not given)
inactive: [1] -26.9% | [2] -77.8% | [3] -43.2% | [4] -33.8% | [5] -6.15% | [6] -36.9%

CCOC(=O)c1c2c(nc3c1CCCC3)CCCC2
inactive: [1] 3.2% | [2] 3.45% | [3] -1.6% | [4] -1.05% | [5] 7.4% | [6] -24.9%

CCCCCCC1(C=O)C(=O)NC(=O)N1C (stereo not given)
inactive: [1] 10.3% | [2] 9.65% | [3] 6.45% | [4] 13.3% | [5] 4.1% | [6] -0.35%

CCC1(CCC(C)C)C(=O)NC(=Nc2ccccc2)N(c2ccccc2)C1=O (stereo not given)
inactive: [1] 18.7% | [2] 7.95% | [3] -0.65% | [4] 1.55% | [5] 4.45% | [6] 10.1%

O=C1NC2(CCCCC2)C(=O)N1CCN1C(=O)NC2(CCCCC2)C1=O
inactive: [1] 6.7% | [2] 4.2% | [3] -1.8% | [4] 8.85% | [5] -14.3% | [6] -10.5%

CSCCCNC(=O)NS(=O)(=O)c1ccc(C)cc1
inactive: [1] 6.55% | [2] -1.35% | [3] 8.95% | [4] 7.75% | [5] 6.6% | [6] 2.85%

CCOC(=O)/C=C/SCCCN
inactive: [1] 3.95% | [2] -1.4% | [3] 3.3% | [4] -22.3% | [5] -4.75% | [6] 6.4%

O=[N+]([O-])c1ccc(N=Cc2ccc(O)cc2)cc1
inactive: [1] -17.9% | [2] -19.2% | [3] -30.2% | [4] -27.3% | [5] -4.35% | [6] -67.2%

CC(=O)OCC1OC(n2cc(F)c(=O)[nH]c2=O)C(NC(=O)N(CCCl)N=O)C(OC(C)=O)C1OC(C)=O (stereo not given)
inactive: [1] 2.4% | [2] -13.9% | [3] 12.8% | [4] 10.8% | [5] 0.9% | [6] -5.85%

O=C(Nc1ccc(Cl)cc1[N+](=O)[O-])N1CCN(c2ccccc2)CC1
inactive: [1] -8.35% | [2] 21.9% | [3] 29.4% | [4] -10.3% | [5] 44.3% | [6] 28.1%

O=C(Nc1ccccc1)c1ccccc1Cl
inactive: [1] 24.5% | [2] -0.15% | [3] 0.35% | [4] 2.8% | [5] -3.05% | [6] 12.3%

Nc1cc(F)ccc1CC(=O)O
inactive: [1] 11.4% | [2] 23.1% | [3] 15.3% | [4] -4.8% | [5] 11.7% | [6] 4.6%
